The source of these data is a collection of fitness landscapes (doi:10.1016/j.celrep.2020.107928).

In all, about 81,000 sequences were measured (“one-hybrid fitness for binding parS DNA”: median about -0.17, highest 2% from about 0.51 on). Only a selection was taken, and the highest values are over-represented in it overall.

B1: Caulobacter ParB omega fusion; a variant is named by its letters at X, in order, B8GW30 (parent)
chain: MESVVVGEPGMSEGRRGLGRGLSALLGEVDAAPAQAPGEQLGGSREAPIEILQRNPDQPRRTFREEDLEDLSNSIREKGVLQPILVRPSPDTAGEYQIVAGERAWRAAQRAGLKTVPIMVRELDDLAVLEIGIIENVQRADLNVLEEALSYKVLMEKFERTQENIAQTIGKSXSHVANXMRLLXLPDEVQSYLVSGELTAXHARAIAAAADPVALAKQIIEGGLSVRETEALARKAPNLSAGKSKGGRPPRVKDTDTQALESDLSSVLGLDVSIDHRGSTGTLTITYATLEQLDDLCNRLTRGI

The variants in the assay derive from B1. The assay is described as follows: one-hybrid fitness for binding parS DNA (scaled: cognate 1, non-cognate 0); higher = stronger binding. The note with it: with parS DNA site. The gist of the method: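 Pre- and post-selection plasmids were Illumina-sequenced, three replicate libraries were pooled, and any variant with under 10 reads was removed. The libraries were Caulobacter ParB with four specificity codons randomised, selected in E. coli USO through a HIS3 reporter whose site is 19 bp from the promoter. Cells grew 48 hours at 37°C on M9 without histidine, with 0.1 mM IPTG and 5 mM 3-AT. Fitness is the log change in variant-to-wild-type read ratio, rescaled against cognate and non-cognate.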
Consider RIKY, for which the “one-hybrid fitness for binding parS DNA” value came out at 0.747. In the case of RKKY it was 0.492; in that of RTVY, 0.443; in that of RPKY, not above 0.2. Turning to RLKY, the “one-hybrid fitness for binding parS DNA” value was found to be 0.704.

For the variant RLVY, the “one-hybrid fitness for binding parS DNA” value was determined as 0.465. For the variant RCKY, the “one-hybrid fitness for binding parS DNA” value is 0.716. On to QPIK, for which the “one-hybrid fitness for binding parS DNA” value was not above 0.2. For KIKS the value was not above 0.2; for KKAL, not above 0.2. Regarding YKKT, the “one-hybrid fitness for binding parS DNA” value was not above 0.2. As for ALMT, the “one-hybrid fitness for binding parS DNA” value was not above 0.2. As for EPHL, the “one-hybrid fitness for binding parS DNA” value is not above 0.2. Turning to FFHG, the “one-hybrid fitness for binding parS DNA” value was not above 0.2.

FQRT: the “one-hybrid fitness for binding parS DNA” value was not above 0.2. Regarding GLWL, the “one-hybrid fitness for binding parS DNA” value was not above 0.2. GYNP: the “one-hybrid fitness for binding parS DNA” value is not above 0.2. Take PKHV: the “one-hybrid fitness for binding parS DNA” value is not above 0.2. For the variant LGGC, the “one-hybrid fitness for binding parS DNA” value was not above 0.2. In the case of RSKY it was 0.609. For RRVY the value was 0.247; for RSVY, 0.37; for RHVY, 0.354. Consider SFKY, for which the “one-hybrid fitness for binding parS DNA” value was not above 0.2. RFKY: the “one-hybrid fitness for binding parS DNA” value came out at 0.569. As to RHYY, the “one-hybrid fitness for binding parS DNA” value amounted to 0.438.

For the variant RHKY, the “one-hybrid fitness for binding parS DNA” value turned out to be 0.518.

With RFVY, the “one-hybrid fitness for binding parS DNA” value came out at 0.301. On to RRKY, for which the “one-hybrid fitness for binding parS DNA” value was 0.856. As for RDKY, the “one-hybrid fitness for binding parS DNA” value was not above 0.2.

As for QMIF, the “one-hybrid fitness for binding parS DNA” value was not above 0.2. For VKTF the value was not above 0.2; for YLRV, not above 0.2.

In the case of VMPR, the “one-hybrid fitness for binding parS DNA” value is not above 0.2.

CRLW: the “one-hybrid fitness for binding parS DNA” value is not above 0.2.

Turning to GEYT, the “one-hybrid fitness for binding parS DNA” value was not above 0.2. Turning to RAPY, the “one-hybrid fitness for binding parS DNA” value was not above 0.2.

As for RAKY, the “one-hybrid fitness for binding parS DNA” value is 0.644. With RMKY, the “one-hybrid fitness for binding parS DNA” value was 0.782. As to RAVY, the “one-hybrid fitness for binding parS DNA” value came to 0.412. As for RMVY, the “one-hybrid fitness for binding parS DNA” value was 0.438. For KEPT, the “one-hybrid fitness for binding parS DNA” value was not above 0.2.

Regarding QTVF, the “one-hybrid fitness for binding parS DNA” value is not above 0.2. With RIVP, the “one-hybrid fitness for binding parS DNA” value is not above 0.2. In the case of RIKD it was not above 0.2. For the variant RIKS, the “one-hybrid fitness for binding parS DNA” value turned out to be 0.822. As to RIKP, the “one-hybrid fitness for binding parS DNA” value was not above 0.2.

Consider RIVS, for which the “one-hybrid fitness for binding parS DNA” value was determined as 1.01. RIVD: the “one-hybrid fitness for binding parS DNA” value was not above 0.2. For NSRE the value was not above 0.2. In the case of AKIQ it was not above 0.2. In the case of TIGL it was not above 0.2; in that of RMGS, 0.988; in that of RAGN, 0.448. As for RCGS, the “one-hybrid fitness for binding parS DNA” value worked out at 0.945. Regarding RFGS, the “one-hybrid fitness for binding parS DNA” value worked out at 0.969. Consider RAGS, for which the “one-hybrid fitness for binding parS DNA” value was found to be 0.989. As for RPGS, the “one-hybrid fitness for binding parS DNA” value was not above 0.2. Turning to RFGH, the “one-hybrid fitness for binding parS DNA” value was determined as 0.245. In the case of RCGP it was not above 0.2. For the variant RMGD, the “one-hybrid fitness for binding parS DNA” value was not above 0.2. For RAGD the value was not above 0.2. With RFGN, the “one-hybrid fitness for binding parS DNA” value was found to be 0.435. For RMGP the value was 0.235. In the case of SGNV it was not above 0.2; in that of PNMM, not above 0.2; in that of SVIY, not above 0.2.

On to CGSR, for which the “one-hybrid fitness for binding parS DNA” value is not above 0.2. As to AIHE, the “one-hybrid fitness for binding parS DNA” value was not above 0.2. In the case of NKPL it was not above 0.2; in that of WVGM, not above 0.2.

Consider CMEW, for which the “one-hybrid fitness for binding parS DNA” value was not above 0.2.

As for NDFI, the “one-hybrid fitness for binding parS DNA” value is not above 0.2. For the variant KPTT, the “one-hybrid fitness for binding parS DNA” value is not above 0.2. For WGPD, the “one-hybrid fitness for binding parS DNA” value was not above 0.2. With RIGN, the “one-hybrid fitness for binding parS DNA” value is 0.477. Take RTGS: the “one-hybrid fitness for binding parS DNA” value amounted to 0.92. In the case of RKGS it was 0.833; in that of RTGN, 0.44. For RKGN the value was 0.429; for RHGN, 0.363; for RKGD, not above 0.2.

With RTGD, the “one-hybrid fitness for binding parS DNA” value is not above 0.2.

For RIGS, the “one-hybrid fitness for binding parS DNA” value amounted to 0.959. For RHGS the value was 0.888. In the case of RIGP it was not above 0.2; in that of RHGD, not above 0.2; in that of NELG, not above 0.2. For VCTS, the “one-hybrid fitness for binding parS DNA” value was not above 0.2. As to QDQT, the “one-hybrid fitness for binding parS DNA” value is not above 0.2. Turning to APQI, the “one-hybrid fitness for binding parS DNA” value is not above 0.2.

As to TGHY, the “one-hybrid fitness for binding parS DNA” value is not above 0.2. As for LTYE, the “one-hybrid fitness for binding parS DNA” value is not above 0.2. FDTS: the “one-hybrid fitness for binding parS DNA” value was not above 0.2. Regarding VQYL, the “one-hybrid fitness for binding parS DNA” value is not above 0.2. Regarding GTNP, the “one-hybrid fitness for binding parS DNA” value is not above 0.2. Take RIGY: the “one-hybrid fitness for binding parS DNA” value was determined as 0.51. For the variant RSGS, the “one-hybrid fitness for binding parS DNA” value amounted to 0.983. On to RSGN, for which the “one-hybrid fitness for binding parS DNA” value turned out to be 0.46. For RSGD, the “one-hybrid fitness for binding parS DNA” value is not above 0.2. In the case of RCGY it was 0.43. For the variant LCDD, the “one-hybrid fitness for binding parS DNA” value is not above 0.2.

Consider TNCY, for which the “one-hybrid fitness for binding parS DNA” value was not above 0.2. For the variant FSDT, the “one-hybrid fitness for binding parS DNA” value was not above 0.2. Take KCRM: the “one-hybrid fitness for binding parS DNA” value was not above 0.2. RMPH: the “one-hybrid fitness for binding parS DNA” value was not above 0.2. For RMPT, the “one-hybrid fitness for binding parS DNA” value came to 0.625. With RMIK, the “one-hybrid fitness for binding parS DNA” value was not above 0.2. In the case of RMIQ it was not above 0.2; in that of RMIT, 0.752.

Take RMPR: the “one-hybrid fitness for binding parS DNA” value was not above 0.2. VQYW: the “one-hybrid fitness for binding parS DNA” value is not above 0.2. For INEC the value was not above 0.2. Turning to RQWY, the “one-hybrid fitness for binding parS DNA” value was 0.418. As to TEPE, the “one-hybrid fitness for binding parS DNA” value is not above 0.2. Take REAC: the “one-hybrid fitness for binding parS DNA” value was not above 0.2. In the case of RCAC it was 1.02; in that of RSAH, 0.226; in that of RSAN, 0.426. In the case of RPAC, the “one-hybrid fitness for binding parS DNA” value is not above 0.2. Turning to RSAC, the “one-hybrid fitness for binding parS DNA” value was 0.932. Take IILS: the “one-hybrid fitness for binding parS DNA” value is not above 0.2. As to TCRI, the “one-hybrid fitness for binding parS DNA” value was not above 0.2. KHHT: the “one-hybrid fitness for binding parS DNA” value is not above 0.2. As to HMNT, the “one-hybrid fitness for binding parS DNA” value was not above 0.2. For RTPG the value was 0.764. As for RTIG, the “one-hybrid fitness for binding parS DNA” value turned out to be 0.98.

Turning to RTIK, the “one-hybrid fitness for binding parS DNA” value is not above 0.2.

With RTPP, the “one-hybrid fitness for binding parS DNA” value was not above 0.2. In the case of RTIF, the “one-hybrid fitness for binding parS DNA” value is 0.233. RTPQ: the “one-hybrid fitness for binding parS DNA” value is not above 0.2.

For the variant KRWW, the “one-hybrid fitness for binding parS DNA” value was not above 0.2. In the case of KLNR, the “one-hybrid fitness for binding parS DNA” value is not above 0.2.

On to NHAA, for which the “one-hybrid fitness for binding parS DNA” value was not above 0.2.

Consider RHAA, for which the “one-hybrid fitness for binding parS DNA” value amounted to 0.534. In the case of RHFA, the “one-hybrid fitness for binding parS DNA” value is 0.516.

On to VDYT, for which the “one-hybrid fitness for binding parS DNA” value is not above 0.2. As to NQNT, the “one-hybrid fitness for binding parS DNA” value was not above 0.2.

With HAPR, the “one-hybrid fitness for binding parS DNA” value is not above 0.2. With EKTR, the “one-hybrid fitness for binding parS DNA” value was not above 0.2. In the case of RGKA it was 0.475.

Consider RPKA, for which the “one-hybrid fitness for binding parS DNA” value is not above 0.2. For RHKA the value was 0.692.

Regarding RFKA, the “one-hybrid fitness for binding parS DNA” value came out at 0.571. In the case of RWYA, the “one-hybrid fitness for binding parS DNA” value is 0.348.

Regarding RFVA, the “one-hybrid fitness for binding parS DNA” value came out at 0.44.

RHVA: the “one-hybrid fitness for binding parS DNA” value worked out at 0.499. Turning to RWVA, the “one-hybrid fitness for binding parS DNA” value was 0.329. For PFKA the value was not above 0.2; for RWKA, 0.574; for RCKA, 0.844. Turning to DHKA, the “one-hybrid fitness for binding parS DNA” value was not above 0.2.

Take KSVS: the “one-hybrid fitness for binding parS DNA” value is not above 0.2.
